Compounds with a hit are over-represented: about 11% of the library has one in this group of screens.
G9a inh: inhibitors of human histone lysine methyltransferase G9a. Potency, µM (series often up to 102 µM), inactives show at the highest dose activity, negative = inhibition, most hits filed as inhibitors. Q96KQ7. G9a H3K9 monomethylation, AlphaScreen, 2 h. AID 504332. actives 8.8% (n = 350,000); further: potency means the concentration at half of the fitted maximal effect; nearly all actives have a fitted effect of over 75% in size
Target sequence (Q96KQ7 913-1193 limits assumed): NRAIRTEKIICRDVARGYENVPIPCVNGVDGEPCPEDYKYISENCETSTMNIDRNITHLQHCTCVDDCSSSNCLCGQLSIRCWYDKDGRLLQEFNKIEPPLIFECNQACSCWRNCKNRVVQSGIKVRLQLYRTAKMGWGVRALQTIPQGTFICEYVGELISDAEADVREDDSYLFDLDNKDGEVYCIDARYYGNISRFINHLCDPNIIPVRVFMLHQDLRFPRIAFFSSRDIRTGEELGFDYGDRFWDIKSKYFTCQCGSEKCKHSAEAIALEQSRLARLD
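Quantitative HTS format: methyltransferase activity on a biotin-tagged H3K9 peptide is measured by AlphaScreen, using a rabbit anti-monomethyl-H3K9 antibody with streptavidin donor and anti-IgG acceptor beads. Final levels are 20 nM enzyme, 500 nM peptide, 20 uM SAM; 2 h RT.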
Tau fibril FP: inhibitors of human tau fibril formation | K18 P301L tau heparin fibrillization, Alexa594 FP, 6 h | AID 1468 | actives 0.39% (n = 280,000) | Potency, µM (titrated, usually from 57.7 µM), for the others: at the highest dose activity, negative = inhibition, hits mostly inhibitors; further: potency means the concentration at half of the fitted maximal effect; nearly all actives have a fitted effect of over 55% in size
Target sequence (P10636 561-689 P618L limits assumed): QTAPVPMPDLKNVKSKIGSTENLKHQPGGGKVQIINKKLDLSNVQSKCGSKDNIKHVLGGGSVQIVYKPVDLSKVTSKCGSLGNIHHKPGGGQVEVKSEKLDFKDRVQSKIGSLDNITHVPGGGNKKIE
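FP of Alexa 594-tau after heparin (20 uM) induction. Substrate: human K18 P301L, 15 uM unlabeled, 0.24 uM labeled. Buffer 100 mM sodium acetate pH 7. 6 hr, 37 C.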
Tau fluor cs: counter-screen for tau fibril formation inhibitors. actives 0.93% (n = 280,000). Potency, µM (highest dose often 57.7 µM), inactives show at the highest dose activity change, negative = decrease. tau K18 P301L Alexa594 fluorescence, heparin fibrillization; further: potency means the concentration at half of the fitted maximal effect; nearly all actives have a fitted effect of over 55% in size
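Human tau K18 P301L (15 uM unlabeled, 0.24 uM Alexa 594-labeled) in 100 mM sodium acetate pH 7 with 20 uM heparin, 6 hr at 37 C. ThT 30 uM added, 1 hr ambient; Alexa 594 FP and total fluorescence read at 555/632 nm.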
Coupling enz: inhibits coupling enzyme system, counter-screen for aldolase hits. actives 0.67% (n = 290,000). AID 2472. coupling enzyme system counterscreen, AmpLite Red fluorescence. activity change, negative = inhibition, % at 58.2 µM, hits read low; in the data active means activity change below about -30%
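Final compound at 57.5 uM, incubated 10 min at RT with coupling enzyme reagent (glyceraldehyde-3-phosphate), then 20 min with substrate and AmpLite Red detection. Fluorescence read at 525/598 nm; tests interference with the coupling assay, not aldolase inhibition.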
Sfp inh: inhibitors of Bacillus subtilis Sfp phosphopantetheinyl transferase; Biochemical Sfp PPTase activity, qHTS; Potency, µM, for the others: largest response in the series, negative = inhibition, most hits filed as inhibitors; actives 3.5% (n = 310,000); AID 1490;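 further: the enzyme is Sfp with the accession as filed and its product quenches rhodamine fluorescence; potency means the concentration at half of the fitted maximal effect; 0% = enzyme reaction without inhibitor and -100% = no enzyme wells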
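Reaction rates are the 30-min fluorescence difference (ex 525, em 598 nm) in wells containing 15 nM Sfp, 5 uM rhodamine-CoA and 12.5 uM BHQ-2-YbbR at pH 7.6 with 10 mM MgCl2.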
Tau fibril ThT: tau fibrillization inhibition (ThT binding); AID 1460; recombinant tau K18 P301L (four-repeat tau fragment), heparin-induced fibrillization, ThT fluorescence; P10636; Potency, µM (series often up to 57.4 µM), for the others: at the highest dose activity, negative = inhibition, hits mostly inhibitors; actives 2.1% (n = 270,000); further: potency means the concentration at half of the fitted maximal effect; nearly all actives have a fitted effect of over 55% in size
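In this qHTS, human K18 P301L tau is incubated with compound and heparin for 6 hr at 37 C, and Thioflavin T fluorescence then reports fibril load.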
Numbers without * were called inactive; u = inconclusive; x = no result shown; [ ] = another dose, or the depositor's remark. Unless noted, the call rests on the fitted dose curve; in most records, active means well fitted curve in the direction sought with a large enough effect; inconclusive means small, poorly fitted or top-dose-only effect, or another doubt; inactive means no such curve, though single readings can be large; an effect the other way counts as inactive or inconclusive. Unless noted, on the % scale 0 is the no-effect control and ±100 the full control effect.

SMILES | G9a inh | Tau fibril FP | Tau fluor cs | Coupling enz | Sfp inh | Tau fibril ThT
CCN(CC)CCCn1c2c(c(SCC(=O)Nc3cc(OC)cc(OC)c3)nc1=O)CCC2 | 50µM* | x | x | x | x | x
Cc1cc(NC(=S)Nc2ccc(C)c(Cl)c2)n[nH]1 | 1.3µM* | -3% | -21% | -6 | u | -11%
O=[N+]([O-])c1ccc(NC(=S)NCCc2ccc(F)cc2)cc1 | u | u | 14µM*[quencher] | -1 | u | u
Cc1ccc(C(=O)Oc2csc(=S)n2C(=O)c2ccc(C)cc2)cc1 | 1.1µM* | u | -30% | 0 | 45µM* | 10µM*
O=C(Nc1ccc(Oc2ccccc2)cc1)c1cnc2n(c1=O)CCS2 | 56µM* | u | u | 3 | -17% | -15%
N#CC1=C2SCN(Cc3ccco3)CN2C(=O)CC1c1cccc2ccccc12 (stereo not given) | 0.89µM* | u | -18% | -17 | 1.4µM* | 18µM*
COC(=O)C1=C(C)NC(C)=C(C(=O)OCCNCc2ccccc2)C1c1cccc([N+](=O)[O-])c1 (stereo not given) | u | 5% | u | -3 | -15% | u
CCN1C(=O)c2ccccc2Sc2ccc(NC(=O)Nc3cc(C)cc(C)c3)cc21 | -38%[59 µM] | -4% | 19% | x | x | u
COc1cc2c(cc1OC)CN(Cc1cc(=O)oc3c(C)c(C)ccc13)CC2 | 25µM* | -5% | -15% | -2 | 1% | u
CC(C)(C)Nc1cccccc1=O | 45µM* | 3% | -6% | -14 | -21% | -17%
CCC(C)c1ccc(OCc2ccc(C(=O)OC)o2)cc1 (stereo not given) | 246% | -10% | -21% | 3 | -9% | -19%
C=CCn1c(-c2cc(Cl)ccc2OC)n[nH]c1=S | 1.6µM* | 1% | -9% | 2 | 0% | -22%
CC(=O)c1c[nH]c(C(=O)NCc2ccccc2Cl)c1 | 12% | x | x | 0 | 9% | x
Cc1ccc(-c2ccc(C(=O)NCc3ccccc3)o2)c2ccccc12 | 40µM* | 4% | -18% | 2 | u | -21%
COc1ccc([C@@H]2[C@H]3C(=O)N(c4cccc(C(F)(F)F)c4)C(=O)[C@H]3ON2C)cc1 | 45µM* | 0% | 1% | 1 | -9% | 1%
COc1cc(OC)c(NC2(c3ccccc3)C(=O)c3ccccc3C2=O)cc1Cl | 13µM* | 13% | u | x | x | -16%
Cc1nc2cc(CC(=O)O)ccc2o1 | 5%[59 µM] | -2% | -5% | 0 | 12% | -9%
CCCCC1=NN2CCS(=O)(=O)N=C2S1 | 1% | 0% | 10% | 0 | 11% | 8%
COc1ccc(N2C(=S)NC3CS(=O)(=O)CC32)cc1 (stereo not given) | x | -2% | 1% | 0 | -10% | -5%
CC(=O)Nc1cccc(-c2nnc(SCC(=O)c3cc([N+](=O)[O-])ccc3Br)o2)c1 | -8%[59 µM] | -19% | 14µM*[quencher] | x | x | u
Cc1cn(C2CC3OCC(NC(=O)C4CCCN4C(=O)OC(C)(C)C)C3O2)c(=O)[nH]c1=O (stereo not given) | x | x | x | 2 | 25% | x
Cc1ccc(C(=O)Nc2ccc(C(=O)N/N=C/c3ccccn3)cc2)cc1 | -46% | x | x | 0 | 5% | x
COCCn1c(SCC(=O)c2c(N)n(C3CC3)c(=O)[nH]c2=O)nc2ccccc21 | 1%[2.33 µM] | x | x | x | x | x
CSc1nnc2c(n1)OC(c1cccc(O)c1Cl)Nc1ccccc1-2 (stereo not given) | -6%[59 µM] | 4% | 4% | x | x | -7%
COC(=O)c1[nH]c(=O)c2ccccc2c1O | u | -5% | -7% | -23 | 16% | -12%

Screening data deposited in PubChem by National Center for Advancing Translational Sciences (NCATS).
